Experimental data reported in PubChem BioAssay (NCATS).
Results filed as inconclusive are left out. Calls of active or inactive are those of the source. Unless noted, no stated cut-off is given here; in the data, active means potency below about 10 µM; inactive means the rest.

Target: Lysosomal acid glucosylceramidase (Homo sapiens) (UniProt P04062)
Assay: Glucocerebrosidase-p2 (AID 348); further: potency means the concentration at half of the fitted maximal effect
Settings: purified GBA, blue fluorogenic substrate, 40 min
In short: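 Compounds titrated from 0.6 nM upwards against 0.2 nM enzyme in pH 5.9 citric acid/KH2PO4, taurocholate, tween-20; blue fluorogenic substrate 80 uM, 40 min room temperature, stopped and read Ex 365/Em 440 for AC50.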

Sequence of Lysosomal acid glucosylceramidase (Homo sapiens) (P04062 whole entry, looked up): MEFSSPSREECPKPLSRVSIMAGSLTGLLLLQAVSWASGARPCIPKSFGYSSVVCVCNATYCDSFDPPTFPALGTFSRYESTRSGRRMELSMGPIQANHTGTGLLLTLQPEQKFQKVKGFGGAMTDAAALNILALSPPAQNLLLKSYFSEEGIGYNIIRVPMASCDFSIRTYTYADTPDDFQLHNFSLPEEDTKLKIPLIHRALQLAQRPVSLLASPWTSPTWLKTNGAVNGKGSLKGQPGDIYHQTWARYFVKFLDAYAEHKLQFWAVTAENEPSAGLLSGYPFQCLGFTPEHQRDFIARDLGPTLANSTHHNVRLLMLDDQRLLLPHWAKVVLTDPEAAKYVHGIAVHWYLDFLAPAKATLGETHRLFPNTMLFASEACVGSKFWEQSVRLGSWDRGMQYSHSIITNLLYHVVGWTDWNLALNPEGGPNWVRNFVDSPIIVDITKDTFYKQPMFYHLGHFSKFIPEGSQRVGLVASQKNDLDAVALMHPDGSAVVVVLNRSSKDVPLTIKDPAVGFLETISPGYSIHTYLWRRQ

Potency, inactive:
COC(=O)N1CCC2(CCCN(Cc3ccccc3OC)C2)CC1 > 11.4 µM, Cc1noc(C)c1C(=O)N1CCC[C@@]2(CCN(Cc3ccccc3)C2)C1 > 11.4 µM, O=S(=O)(c1ccccc1)N1CCC2(CCCN(c3ncccn3)C2)CC1 > 11.4 µM, COc1ccc(NC(=O)N2CCCC3(CCNCC3)C2)cc1 > 11.4 µM, COc1ccc(NC(=O)N2CC3(CCN(C(C)=O)CC3)C2)cc1 > 11.4 µM, CC(=O)N1CCC2(CC1)CN(c1ccccc1)C2 > 11.4 µM, COc1ccccc1CN1CC[C@@]2(CCCN(C(=O)c3cccn3C)C2)C1 > 11.4 µM, Cn1cccc1C(=O)N1CCC[C@@]2(CCN(Cc3cc(C(F)(F)F)cc(C(F)(F)F)c3)C2)C1 > 11.4 µM, COc1ccccc1CN1CC[C@@]2(CCCN(C(C)=O)C2)C1 > 11.4 µM, COc1ccccc1CN1CC[C@@]2(CCCN(S(C)(=O)=O)C2)C1 > 11.4 µM, O=C(c1csnn1)N1CCC2(CC1)CN(c1ccccc1)C2 > 11.4 µM, COc1ccc(NC(=O)N2CC[C@@]3(CCCN(C(=O)c4cnccn4)C3)C2)cc1 > 11.4 µM, CC(C)CN1CC[C@@]2(CCCN(C(=O)c3csnn3)C2)C1 > 11.4 µM, CC(=O)N1CCC2(CC1)CCN(C(=O)Nc1cccc(F)c1)CC2 > 11.4 µM, O=C(c1cnccn1)N1CCC2(CCCN(c3ccccc3)C2)CC1 > 11.4 µM, O=C(c1ccncc1)N1CCC2(CC1)CCN(C(c1ccccc1)c1ccccc1)CC2 > 11.4 µM, COCC(=O)N1CCC[C@@]2(CCN(C(=O)Nc3cccc(F)c3)C2)C1 > 11.4 µM, CC(C)NC(=O)N1CCCC2(CCN(C(=O)c3cccc(F)c3)CC2)C1 > 11.4 µM, COc1ccccc1CN1CCC2(CC1)CCN(C(C)=O)CC2 > 11.4 µM, N#Cc1ccc(CN2CCCC3(CCN(C(=O)c4cccc(F)c4)CC3)C2)cc1 > 11.4 µM, O=C(c1ccco1)N1CCC2(CC1)CN(C(c1ccccc1)c1ccccc1)C2 > 11.4 µM, CS(=O)(=O)N1CCC2(CC1)CN(Cc1cc(C(F)(F)F)cc(C(F)(F)F)c1)C2 > 11.4 µM, CC(C)NC(=O)N1CCCC2(CCN(C(=O)c3cc(C(F)(F)F)cc(C(F)(F)F)c3)CC2)C1 > 11.4 µM, N#Cc1cccc(NC(=O)N2CCC3(CC2)CCN(C(=O)c2csnn2)CC3)c1 > 11.4 µM, O=C(Oc1ccccc1)N1CCC[C@@]2(CCN(c3ncccn3)C2)C1 > 11.4 µM, COCC(=O)N1CCC[C@@]2(CCN(Cc3ccccc3OC)C2)C1 > 11.4 µM, CC(C)NC(=O)N1CC[C@@]2(CCCN(C(=O)c3cc(C(F)(F)F)cc(C(F)(F)F)c3)C2)C1 > 11.4 µM, O=C(Nc1cccc(F)c1)N1CC[C@@]2(CCCNC2)C1 > 11.4 µM, COCC(=O)N1CCC2(CCCN(C(=O)Nc3ccc(OC)cc3)C2)CC1 > 11.4 µM, O=C(c1ccco1)N1CCC[C@@]2(CCN(Cc3ccccc3)C2)C1 > 11.4 µM, CC(=O)N1CCC2(CCCN(C(c3ccccc3)c3ccccc3)C2)CC1 > 11.4 µM, COc1cccc(-c2ccc3ncnc(NC4CCNCC4)c3c2)c1 > 11.4 µM, COc1ccccc1CN1CCCC2(CCN(S(C)(=O)=O)CC2)C1 > 11.4 µM, O=C(c1csnn1)N1CCC[C@@]2(CCN(Cc3nccs3)C2)C1 > 11.4 µM, O=C(c1csnn1)N1CCC2(CC1)CCN(c1ccccc1)CC2 > 11.4 µM, CC(C)CN1CC[C@@]2(CCCN(C(=O)c3cnccn3)C2)C1 > 11.4 µM, CN(C)c1ncc2ncc(=O)n(Cc3ccc(F)cc3)c2n1 > 11.4 µM, O=C(c1ccco1)N1CCC[C@@]2(CCN(c3ccccc3)C2)C1 > 11.4 µM, CC(C)CN1CC[C@@]2(CCCN(S(=O)(=O)c3ccccc3)C2)C1 > 11.4 µM

Tested on: not listed separately
Assay: AP1 Signaling Pathway (AID 357; active means well fitted curve in either direction with a large enough effect, not every such curve was filed as active; further: on the % scale 0 is the no-effect control and ±100 the full control effect)
Settings: ME-180 AP-1-bla reporter, EGF-induced, beta-lactamase ratio, 5 h; at 7.69 µM (top of the series) unless noted
In short: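 ME-180 cells with beta-lactamase reporter under AP-1 response element, stimulated with EC50 EGF; compounds tested in titration series, 5 h at 37 °C. CCF4 substrate added 2.5 h at room temperature; 460/530 nm emission ratio gave %activity and AC50.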

Activity change, negative = inhibition, inactive:
COC(=O)N1CCC2(CCCN(Cc3ccccc3OC)C2)CC1 -7.44%, Cc1noc(C)c1C(=O)N1CCC[C@@]2(CCN(Cc3ccccc3)C2)C1 -8.33%, O=S(=O)(c1ccccc1)N1CCC2(CCCN(c3ncccn3)C2)CC1 0.46%, COc1ccc(NC(=O)N2CCCC3(CCNCC3)C2)cc1 -1.83%, COc1ccc(NC(=O)N2CC3(CCN(C(C)=O)CC3)C2)cc1 8.48%, CC(=O)N1CCC2(CC1)CN(c1ccccc1)C2 10.4%, COc1ccccc1CN1CC[C@@]2(CCCN(C(=O)c3cccn3C)C2)C1 -17%, Cn1cccc1C(=O)N1CCC[C@@]2(CCN(Cc3cc(C(F)(F)F)cc(C(F)(F)F)c3)C2)C1 8.92%, COc1ccccc1CN1CC[C@@]2(CCCN(C(C)=O)C2)C1 -19%, COc1ccccc1CN1CC[C@@]2(CCCN(S(C)(=O)=O)C2)C1 1.48%, O=C(c1csnn1)N1CCC2(CC1)CN(c1ccccc1)C2 -4.3%, COc1ccc(NC(=O)N2CC[C@@]3(CCCN(C(=O)c4cnccn4)C3)C2)cc1 -10.4%, CC(C)CN1CC[C@@]2(CCCN(C(=O)c3csnn3)C2)C1 -0.149%, CC(=O)N1CCC2(CC1)CCN(C(=O)Nc1cccc(F)c1)CC2 -10.4%, O=C(c1cnccn1)N1CCC2(CCCN(c3ccccc3)C2)CC1 13.8%, O=C(c1ccncc1)N1CCC2(CC1)CCN(C(c1ccccc1)c1ccccc1)CC2 -0.963%, COCC(=O)N1CCC[C@@]2(CCN(C(=O)Nc3cccc(F)c3)C2)C1 -14.2%, CC(C)NC(=O)N1CCCC2(CCN(C(=O)c3cccc(F)c3)CC2)C1 -13.6%, COc1ccccc1CN1CCC2(CC1)CCN(C(C)=O)CC2 -6.68%, N#Cc1ccc(CN2CCCC3(CCN(C(=O)c4cccc(F)c4)CC3)C2)cc1 19.4%, O=C(c1ccco1)N1CCC2(CC1)CN(C(c1ccccc1)c1ccccc1)C2 -3.72%, CS(=O)(=O)N1CCC2(CC1)CN(Cc1cc(C(F)(F)F)cc(C(F)(F)F)c1)C2 5.66%, CC(C)NC(=O)N1CCCC2(CCN(C(=O)c3cc(C(F)(F)F)cc(C(F)(F)F)c3)CC2)C1 -19.4%, N#Cc1cccc(NC(=O)N2CCC3(CC2)CCN(C(=O)c2csnn2)CC3)c1 -16.5%, O=C(Oc1ccccc1)N1CCC[C@@]2(CCN(c3ncccn3)C2)C1 2.93%, COCC(=O)N1CCC[C@@]2(CCN(Cc3ccccc3OC)C2)C1 -5.37%, CC(C)NC(=O)N1CC[C@@]2(CCCN(C(=O)c3cc(C(F)(F)F)cc(C(F)(F)F)c3)C2)C1 8.49%, O=C(Nc1cccc(F)c1)N1CC[C@@]2(CCCNC2)C1 2.44%, COCC(=O)N1CCC2(CCCN(C(=O)Nc3ccc(OC)cc3)C2)CC1 -3.98%, O=C(c1ccco1)N1CCC[C@@]2(CCN(Cc3ccccc3)C2)C1 -5.26%, CC(=O)N1CCC2(CCCN(C(c3ccccc3)c3ccccc3)C2)CC1 -12.2%, COc1cccc(-c2ccc3ncnc(NC4CCNCC4)c3c2)c1 2.29%, COc1ccccc1CN1CCCC2(CCN(S(C)(=O)=O)CC2)C1 -4.49%, O=C(c1csnn1)N1CCC[C@@]2(CCN(Cc3nccs3)C2)C1 2.1%, O=C(c1csnn1)N1CCC2(CC1)CCN(c1ccccc1)CC2 -9.9%, CC(C)CN1CC[C@@]2(CCCN(C(=O)c3cnccn3)C2)C1 6.22%, CN(C)c1ncc2ncc(=O)n(Cc3ccc(F)cc3)c2n1 -9.88%, O=C(c1ccco1)N1CCC[C@@]2(CCN(c3ccccc3)C2)C1 -8.72%, CC(C)CN1CC[C@@]2(CCCN(S(=O)(=O)c3ccccc3)C2)C1 1.83%
